A selection: hits, their analogues and other compounds. The true share with any hit is near 11%.
Pf growth 96h = Primary qHTS for delayed death inhibitors of the malarial parasite plastid, 96 hour incubation; P. falciparum luciferase reporter growth, 96 h; Potency, µM (titrated, usually from 28.7 µM), for the others: top-dose activity change, negative = inhibition, actives largely listed as inhibitors; hit rate 6.9% among 320,000; AID 504834, 2011; also: % is scaled to controls: 0 for no effect and ±100 for the full control effect
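Two parasite generations (96 h, 37 C, 5% CO2) of compound exposure in infected erythrocytes (0.05% parasitemia, 2% hematocrit). Luciferase-reporter P. falciparum; decreased luminescence indicates inhibited growth, aimed at apicoplast-acting delayed death.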
NS1 inh = qHTS Assay for Inhibitors of Influenza NS1 Protein Function. Potency, µM (top dose mostly 46.1 µM), for inactives: at the highest dose activity, positive = more growth. hit rate 0.4% among 270,000. AID 2326, 2010; calls by dose curve; also: actives are rising curves; nearly all actives have a fitted effect of over 50% in size
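In this qHTS, NS1 from influenza A is expressed in budding yeast, where it slows growth. Cells are switched from glucose to 2% galactose medium (pH 6.0, -URA), treated with compound, and growth recovery is read at OD600.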
AMA1-RON2 inh = qHTS for Inhibitors of AMA1-RON; Towards Development of Antimalarial Drug Lead: Primary Screen; Potency, µM (doses to about 58.2 µM), for inactives: top-dose activity change, negative = inhibition, hits mostly inhibitors; hit rate 0.2% among 360,000; AID 720542, 2013; AlphaScreen AMA1-biotinylated RON2 peptide binding;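 also: 0% = vehicle wells and -100% = peptide control; nearly all actives have a fitted effect of over 45% in size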
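AMA1 (3D7) with his tag at 25 nM final met compounds first, then biotinylated RON2 peptide at 25 nM; detection used donor plus acceptor beads, 10 µg/mL apiece, read by AlphaScreen after 30 min at room temperature.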
Sm TGR block = qHTS Assay for the Inhibitors of Schistosoma Mansoni Peroxiredoxins | Schistosoma mansoni thioredoxin glutathione reductase (TGR), Q962Y6 | purified TGR, DTNB reduction, TNB absorbance 405 nm | Potency, µM (highest dose often 114 µM), without a hit: top-dose activity change, negative = inhibition, usual class: inhibitors | hit rate 3% among 360,000 | AID 485364, 2010; also: % is scaled to controls: 0 for no effect and ±100 for the full control effect; nearly all actives have a fitted effect of over 60% in size
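Kinetic colorimetric format: TGR-catalysed, NADPH-driven DTNB reduction monitored via TNB absorbance. Enzyme dispensed at 20 nM; compound exposure 15 min at room temperature before reaction start.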
Pf growth 48h = Primary qHTS for delayed death inhibitors of the malarial parasite plastid, 48 hour incubation. P. falciparum luciferase growth in erythrocytes, 48 h. Potency, µM (top dose mostly 28.7 µM), without a hit: at the top dose activity change, negative = inhibition, actives largely listed as inhibitors. hit rate 5.9% among 310,000; also: % is scaled to controls: 0 for no effect and ±100 for the full control effect
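A one-generation exposure of luciferase-tagged malaria parasites in RPMI 1640/Albumax erythrocyte culture, 37 C and 5% CO2. Inhibition is inferred from decreased luminescence after adding detection reagent.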
* = called active by the depositor; u = inconclusive; x = not tested or not shown; [ ] = another dose, or the depositor's remark. Unless noted, calls follow the shape of the dose curve; as a rule, active = well fitted curve in the direction sought with a large enough effect; inconclusive = small, poorly fitted or top-dose-only effect, or another doubt; inactive = no such curve, though single readings can be large; an effect the other way counts as inactive or inconclusive. Potency is read from the fitted curve at half-maximal effect.

SMILES | Pf growth 96h | NS1 inh | AMA1-RON2 inh | Sm TGR block | Pf growth 48h
CCC(C)(C)n1nnnc1C(c1ccccc1)N1CCN(Cc2ccccc2)CC1 (stereo not given) | u | -3% | 20% | 0% | u
COc1cc2c(cc1OC)C(c1ccccc1N)=NCC2 | 1µM* | 3% | 3% | -3% | 2.9µM*
CC(C)(C)OC(=O)N1CCCC(C(=O)Nc2ccc(C(=O)N3CCCCC3)cc2)C1 (stereo not given) | x | x | -3% | x | x
Cc1noc(C)c1COc1cccc(C(=O)N2CCN(C/C=C/c3ccccc3)CC2)c1 | x | -23% | -12% | -18% | 10µM*
CCN(CC)CCNC(=O)/C(=C\c1cccn1C)NC(=O)c1cccs1 | 1.9µM* | 8% | 0% | 2% | 9%
CC(C(=O)Nc1ccc(OCc2ccccc2)cc1)N1CCCC1 (stereo not given) | 0% | x | 0% | -2% | 76%
C[C@H](NC(=O)C1CCN(S(=O)(=O)c2ccccc2)CC1)C(=O)NCc1cccc(C(F)(F)F)c1 | u | 2% | -6% | 4% | 5%
CCC(C)(C)n1nnnc1C(c1ccc(OC)c(OC)c1)N1CCN(c2ccc(OC)cc2)CC1 (stereo not given) | 2% | -48% | -25% | -21% | x
CCOc1cccc(N2C(=O)CC(N3CCC(C(N)=O)(N4CCCCC4)CC3)C2=O)c1 (stereo not given) | x | -47% | 16% | 45µM* | 2%
CCOc1cc(/C=C(\C#N)C(=O)Nc2ccccn2)ccc1O | 14% | -23% | -2% | 18µM* | 32%
O=S(=O)(NCC(c1cccnc1)N1CCN(Cc2ccccc2)CC1)c1ccc(F)cc1 (stereo not given) | u | 4% | -15% | -6% | u
Cc1oncc1C(=O)Nc1cccc(C#N)c1 | 16% | 4% | -11% | 4% | 22%
COc1ccc(CCN(C)C(=O)COc2ccc(C(=O)c3ccccc3)cc2)cc1OC | u | x | -1% | 1% | u
COC(C(=O)C(O)C(C)O)C1Cc2cc3cc(OC4CC(OC5CC(O)C(OC)C(C)O5)C(OC(C)=O)C(C)O4)c(C)c(O)c3c(O)c2C(=O)C1OC1CC(OC2CC(OC3CC(C)(O)C(OC(C)=O)C(C)O3)C(O)C(C)O2)C(O)C(C)O1 (stereo not given) | u | x | x | x | 0.12µM*
COc1ccc(OC)c(-c2c3c([nH]c(=S)c2C#N)CCCC3)c1 | -8% | 11% | 45% | -18% | -25%
CCN(CC)C(=O)CC(c1ccc(N(C)C)cc1)c1c(OC)cc(OC)c2ccc(=O)oc12 (stereo not given) | 10µM* | -34% | -12% | -31% | 8.3µM*
COC(=O)C1=C(c2ccc(F)cc2OCc2ccccc2)C[C@@H]2CC[C@H]1N2C(=O)NCCOc1ccc(OC)cc1 | 3.3µM* | x | -3% | 9% | u
O=C(Nc1ccc(F)cc1)C1CCN(S(=O)(=O)c2ccc3[nH]c(=O)oc3c2)CC1 | 13µM* | 4% | 8% | -26% | 9%
COc1ccc(N2CCN(C3CC(=O)N(C)C3=O)CC2)cc1 (stereo not given) | 0% | 0% | 0% | 2% | 8%
CC(NC(=O)c1ccc(CS(=O)(=O)c2cccc(C(F)(F)F)c2)o1)c1ccc2c(c1)OCCO2 (stereo not given) | -20% | 4% | 12% | 7% | x
COc1cccc(CNC(=O)CCn2cccn2)c1 | x | x | x | -1% | x
CCOC(=O)Cn1c(S(=O)(=O)Cc2ccc(Cl)cc2)nc(-c2ccccc2)c1-c1ccccc1 | 10µM* | 12% | -6% | -12% | u
CC(CN1CCCCC1)NC(=O)c1cc(-c2ccccn2)nc2ccc(Cl)cc12 (stereo not given) | 16% | 5% | 11% | 4% | u
Cc1ccccc1Nc1nc(-c2sc(NC(=O)c3ccc([N+](=O)[O-])cc3)nc2C)cs1 | 13µM* | 6% | x | 2% | u
Oc1ccccc1-c1cc(C(F)(F)F)nc(-c2ccccc2)n1 | u | 3% | -13% | x | u
COc1ccc(NC2=C(c3ccc(OC)cc3)C(=O)c3ccccc32)cc1 | u | 24% | 1% | 5% | 0.66µM*
COc1ccc2nc(-c3ccccc3)cc(C(=O)N3CCC3)c2c1 | u | x | 6% | -27% | u
COc1ccc(NC(=O)COc2ccc(/C=C/c3cc[n+](C)cc3)cc2OC)cc1 | -2% | -4% | 0% | -7% | 1.9µM*
CC(C)(C)OC(=O)N[C@H](C(=O)OC(C)(C)C)c1ccc2c(c1)OCO2 | u | x | u | -9% | 12µM*

Screens: PubChem, National Center for Advancing Translational Sciences (NCATS)
